Reference: PubChem BioAssay AID781 (Emory University Molecular Libraries Screening Center, 2007)
In all, about 220,000 compounds went through this assay and about 1,600 (0.73%) were called active. The list comes from a sample in which actives are over-represented; it also holds similar structures and randomly drawn compounds. A number with no mark means an inactive call.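 How the source made its calls: active means inhibition above about 70% (limit read from the data); inactive means the rest.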

Target: 14-3-3 protein zeta/delta (Bos taurus) (UniProt P63103)
Test: disruptors of 14-3-3 zeta phospho-Bad complex – biochemical, TR-FRET, bovine 14-3-3 zeta, primary screen (AID 781);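 further: 0% = full 14-3-3 plus peptide FRET controls and 100% = background without 14-3-3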
Settings: TR-FRET 14-3-3zeta/Dy647-pBad peptide displacement, 1 h; at 21.7 µM; hits give high values

Sequence of 14-3-3 protein zeta/delta (Bos taurus) (P63103 whole entry, looked up): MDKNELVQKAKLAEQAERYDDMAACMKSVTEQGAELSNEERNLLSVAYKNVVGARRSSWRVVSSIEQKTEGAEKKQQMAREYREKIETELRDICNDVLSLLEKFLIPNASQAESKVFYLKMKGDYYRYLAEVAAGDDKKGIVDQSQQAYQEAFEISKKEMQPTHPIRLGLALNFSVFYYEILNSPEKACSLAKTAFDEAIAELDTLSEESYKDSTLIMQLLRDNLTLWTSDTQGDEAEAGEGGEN

SMILES	inhibition
FC(F)(F)c1nc(-c2ccccc2)ncc1-c1nnnn1-c1ccccc1	13.7%
O=C(Oc1cccnc1)c1cc2ccccc2oc1=O	17.9%
O=S(=O)(NCC1CCCO1)c1ccc2ccccc2c1 (stereo not given)	2.47%
COc1ccc(Br)cc1CN1CCN(C(=O)c2cccc(OC)c2OC)CC1	81.3% (active)
Fc1ccc(N2CCN(Cc3cnc(Oc4ccc(Br)cc4)s3)CC2)cc1	-11.7%
CN(C)S(=O)(=O)c1cccc(-c2nn(-c3ccccc3)cc2/C=C2\SC(=S)N(CC(=O)O)C2=O)c1	12%
COCn1c(COc2ccccc2)nc2ccccc21	0.06%
CCC(=O)Nc1ccc(S(=O)(=O)NCC2CCCO2)cc1 (stereo not given)	-9.79%
O=C(NNC(=S)NC1CC2CCC1C2)c1ccc(Cl)cc1 (stereo not given)	-16.9%
Nc1nc(-c2sc3nc4c(cc3c2N)CCCC4)nc(N2CCOCC2)n1	-13.9%
CC(=O)Nc1ccc(S(=O)(=O)Nc2nccc(/C=C/c3ccccc3F)n2)cc1	-3.98%
Cc1ccc(N2C(=O)CC(N3CCSCC3)C2=O)c(C)c1 (stereo not given)	0.9%
CCOC(=O)C1CCN(S(=O)(=O)c2cc(F)ccc2OC)CC1	-7.19%
O=C(Nc1ccccc1Cl)c1ccccc1S(=O)(=O)c1ccccc1[N+](=O)[O-]	5.14%
Cc1ccc(S(=O)(=O)/N=S(\C)C(C)C)cc1 (stereo not given)	1.1%
O=C(CCc1ccccc1)NCc1cccnc1	-1.29%
COC(=O)c1sc(SC)c(S(=O)(=O)C(C)C)c1N/N=C(\C#N)S(=O)(=O)c1ccccn1	-11.7%
Fc1ccccc1/C=N/n1c(-c2cccnc2)n[nH]c1=S	0.38%
NC(N)=N/N=C/c1ccc(OCc2ccc(Cl)cc2Cl)cc1	98.2% [fluorescence artefact?] (active)
Cc1ccc(CN2CCN(Cc3ccc(OCCO)cc3)CC2CCO)o1 (stereo not given)	-4.12%
COc1ccc(CNC(=O)C2CCN(S(C)(=O)=O)CC2)cc1	-4.78%
C/C=C(/C)C(=O)Nc1cccc(C2=NOC3(C2)C[C@@H](C(N)=O)N(C(=O)C2(C)CC2)C3)c1 (stereo not given in full)	-2.68%
NC(N)=N/N=C/c1ccc(Cl)c([N+](=O)[O-])c1	22.1%
O=C(COc1ccccc1)NCCc1nc2ccccc2[nH]1	-2.28%

SMILES	inhibition
c1ccc(C2CNCc3c2ccc2ccccc32)cc1 (stereo not given)	-8.65%
COC(=O)c1cc(NC(=O)CN2CCN(C(C)=O)CC2)cc(C(=O)OC)c1	-3.76%
COc1ccccc1/C=C/C=N/NC(=O)CN1CCN(Cc2ccccc2)CC1	-5.86%
CNc1ccc(NC(C)=O)cc1[N+](=O)[O-]	5.82%
Oc1c(Cl)cc(Cl)c(Cl)c1Cc1c(O)c(Cl)cc(Cl)c1Cl	82.8% (active)
COc1ccc(N2CCN(Cc3nnc(-c4ccccc4)o3)CC2)cc1	-10.5%
Cc1onc(-c2ccccc2)c1C(=O)N=C(N)c1ccc(Cl)cc1	-6.58%
Cc1nnc(SCCCCSc2nnc(C)c(=O)[nH]2)[nH]c1=O	-6.9%
COc1ccccc1CNC(=O)C1CCN(c2nc3ccccc3o2)CC1	-3.16%
Cc1cc([N+](=O)[O-])nn1CCCC(=O)Nc1cccnc1Cl	-8.44%
O=c1c(-c2ccccc2)coc2c(CN3CCOCC3)c(O)ccc12	81.7% (active)
CC(C)Nc1nnc(SCC(=O)/C=C2\N(C)c3ccccc3C2(C)C)s1	0.42%
CC(O)CN(Cc1ccc(Cl)cc1)CC(C)O (stereo not given)	85.5% (active)
COc1ccc(-c2nc3n(c2Br)CCC3)cc1	73.6% (active)
CN(C)N=Nc1ccc2nc[nH]c2c1	-55.4%
COc1ccc(-n2nnc3c(=O)n(CC(=O)OCc4ccccc4)cnc32)cc1	7.97%
CNC(=S)NNC(=O)c1ccc(N(C)C)cc1	-0.72%
O=c1cc(CO)oc(C(Nc2cccc(C(F)(F)F)c2)c2ccccn2)c1O (stereo not given)	2.47%
Cc1cc(NC(=O)CSc2nc(C(C)C)nc3sc4c(c23)CCC(C)C4)no1 (stereo not given)	2.28%
CC1(C)OC(=O)C(=CNC(CO)C(=O)O)C(=O)O1 (stereo not given)	12.2%
CC1CCN(C(=S)NC2CC3CCC2C3)CC1 (stereo not given)	-3%
Cc1nn(CC#N)c(=O)n1N(C)c1ncc(C(F)(F)F)cc1Cl	-20.5%
O=C1c2ccccc2NC(c2ccccn2)N1NS(=O)(=O)c1ccccc1 (stereo not given)	5.35%
CS(=O)(=O)N(Cc1ccccc1)c1ccc(C(=O)NN=C2CCCCCC2)cc1	-15.2%

SMILES	inhibition
COc1ccc(C)cc1S(=O)(=O)Nc1cccc(Cl)c1Cl	-10%
CSc1n[nH]c(=S)n1N	-10%
COC(=O)c1c(C)oc(C)c1S(=O)(=O)Nc1ccc(C(C)C)cc1	3.11%
Cc1ccc(OCC(=O)Nc2ccccc2Sc2ccc(Cl)cc2)c([N+](=O)[O-])n1	71.7% [fluorescence artefact?] (active)
CCOc1ccc(S(=O)(=O)NCC2CCCO2)cc1 (stereo not given)	90.7% (active)
O=C(Nc1ccccc1)N1CCN(Cc2ccccc2)CC1	77.4% (active)
COc1cc(/C=N/N=C(\N)c2nonc2N)cc(OC)c1OC	-22.2%
COc1cccc(NC(=O)c2ccc3c(SCC(=O)O)c4c(nc3c2)CCCC4)c1	-11.6%
Cc1cc(OCCCCOc2ccc(C#N)cc2)ccc1[N+](=O)[O-]	-4.45%
O=C(NNc1cc(Cl)cc(Cl)c1)c1c(F)cccc1Cl	-1.3%
Cc1cc(=O)[nH]c(=S)[nH]1	0.3%
COc1ccc(OCc2ccc(-c3nc4ccccc4c(=O)n3N)o2)cc1	-11.1%
Cn1nnnc1SCc1cc(=O)[nH]c2ccccc12	8.32%
CCc1ccc(S(=O)(=O)NCC(O)COc2ccc(OC)cc2)cc1 (stereo not given)	-1.31%
Cc1csc(NC(=O)C2CCCN2C(=O)OCC(C)C)n1 (stereo not given)	-4.68%
CCN(CC)CCNCC(=O)Nc1ccc(Oc2ccccc2)cc1	20.5%
Cc1cc2nc3c(=O)n(Cc4ccccc4)c(=O)[nH]c3nc2cc1N	-0.29%
COc1cccc(CNCCc2c[nH]c3ccccc23)c1OCc1ccccc1F	29.9%
COC(=O)COc1ccc(C2NC(=O)NC(C)=C2C(=O)NCc2ccccc2)cc1OC (stereo not given)	-4.82%
CCc1cc2c(N3CCN(c4nnc(CC)s4)CC3)ncnc2s1	76.6% (active)
CCN(c1ccccc1)S(=O)(=O)c1ccc2[nH]c(=O)[nH]c2c1	-1.8%
N/C(=N\OC(=O)Cc1ccccc1[N+](=O)[O-])c1ccc(Br)cc1	93.1% (active)
CC(CN1CCOCC1)c1ccccc1 (stereo not given)	71.2% (active)
CCCc1nc(-c2cc3cc(C)ccc3[nH]c2=O)no1	-0.29%

SMILES	inhibition
O=C(CN1C(=O)NC2(CCCCCC2)C1=O)NC1CC1	8.5%
O=C(c1ccc2c(c1)N(Cc1ccc(F)cc1)C(=O)c1ccccc1S2(=O)=O)N1CCN(c2ccccn2)CC1	-4.43%
COc1ccc(C(=O)Nc2cccnc2)cc1C(=O)Nc1cccnc1	2.89%
CC(C)C(=O)NCc1cc(-c2ccc(Cl)cc2)no1	9.14%
COc1ccccc1CNC(=O)C1CCN(S(C)(=O)=O)CC1	74% (active)
COc1ccc(-c2c(C(C)=O)c(C)nc3sc4c(=O)n(-c5ccc(C)cc5)nnc4c23)cc1	81.2% (active)
S=c1[nH]nc(-c2cc(-c3ccccc3)n[nH]2)n1/N=C/c1c2ccccc2cc2ccccc12	77.8% (active)
Oc1ccc2ccccc2c1C=Nc1ccccc1	4.91%
COc1ccc(-n2c(SCC(=O)Nc3sc4c(c3C#N)CCCC4)nnc2-c2ccc(O)cc2)cc1	87.9% (active)
S=C(NCCc1ccccc1)Nc1ccccc1	-1.72%
O=C(Nc1ccncc1)c1cc(-c2ccccn2)nc2ccc(Br)cc12	44.9%
COc1ccc(-c2csc(NC(=O)c3ccc(N4C(=O)CCC4=O)cc3)n2)cc1OC	-4.66%
CN1C(=O)/C(=N/OC(=O)c2ccccc2Br)c2ccccc21	9.1%
CCC(=O)c1ccc(OCC(=O)Nc2ccc3nc(C)sc3c2)cc1	4.78%
Cc1cccc(NC(=S)NCCc2ccc(F)cc2)c1C	1.39%
Cc1csc(NC(=O)CN2CCCCCC2)n1	79.5% (active)
Cc1ccc2cc(C#N)c(NCCNC(=S)NCCCN3CCOCC3)nc2c1	-9.87%
Cc1ccc2nc(NCCCNC(=O)c3cnccn3)c(C#N)cc2c1	70.8% (active)
Cc1ccc(NC(=O)c2nc[nH]c2C(=O)N[C@@H](CCCCNC(=O)OC(C)(C)C)C(=O)OC(C)(C)C)cc1	-8.93%
CS(=O)(=O)c1ccc2nc(NC(=O)CN3CCCCCC3)sc2c1	66.8%
Cc1ccc(-c2csc(-c3cc(C)on3)n2)cc1	0.81%
CCC(Oc1ccccc1)C(=O)NCc1cccnc1 (stereo not given)	-2.17%
COCCCNC(=S)N(Cc1ccccc1)Cc1ccc(F)cc1	-1.09%
